Hits are enriched below; roughly 4.8% of the tested compounds scored in any of these assays.
hgDAF-12 ag – activates the H. glycines DAF-12 receptor ligand-binding domain; HEK293 GAL4-hgDAF12 UAS-luciferase reporter, agonist luminescence; normalized to butyrate control; activation, % at 6.8 µM; hit rate 1.8% among 370,000; AID 687014;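 active = activation above a cutoff set at the mean of all screened compounds plus 3 SD, cut at about 10% in these data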
ssDAF12 agonist – activators of S. stercoralis DAF-12 nuclear receptor | hit rate 1% among 370,000 | activation, % at 6.8 µM | AID 652126 | HEK293 ssDAF-12/GRIP1 lit1-tk-luc reporter, luminescence; % of 3 µM dafachronic acid response;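 active = activation above the mean over all tested compounds plus 3 SD, cut at about 0.9% in these data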
NR1D1 modulator – modulates human Rev-erb alpha binding to DNA. activity, % at 10 µM. Rev-erbα–FITC-DNA binding, fluorescence polarization, 90 min. hit rate 0.79% among 370,000. AID 1259318. P20393;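 active = activity above about 14%, limit read from the data; passing the limit was not always enough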
DAX1 inh-1 – DAX1 (NR0B1) inhibition, primary screen. HEK293T StAR-luciferase reporter, SF-1/DAX-1 repression relief. inhibition, % at 6.8 µM. hit rate 1.1% among 370,000. AID 652010;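 active = inhibition above the mean over all tested compounds plus 3 SD, cut at about 3.6% in these data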;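 also: higher inhibition means more luminescence from relief of DAX-1 repression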
DAX1 inh-2 – inhibitors of human orphan nuclear receptor DAX1 (NR0B1) | hit rate 0.99% among 340,000 | inhibition, % at 6.75 µM | P51843 | AID 504766 | HEK293 Gal4-DAX1 luciferase reporter, luminescence;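 active = inhibition above the mean over all tested compounds plus 3 SD, cut at about 4.2% in these data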;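 also: inhibition shows as a rise in luminescence from relieved DAX1 repression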
hcDAF-12 act – H. contortus DAF-12 activation, primary screen; hit rate 1.4% among 370,000; activation, % at 6.8 µM; HEK293 hcDAF-12 lit1-tk-luc reporter, luminescence; 0% DMSO, 100% Δ7-dafachronic acid; AID 652067;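 active = activation above the mean of all tested compounds plus 3 SD, cut at about 5.5% in these data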
LXR ag – LXR-beta agonism as hcDAF-12 counter-screen | 3,400 tested, under 10 active | activation, % at 6.8 µM | HEK293 Gal4-LXR tk-luc reporter, luminescence, 24 h; normalized: DMSO 0%, positive control 100% | shares compounds with hcDAF-12 act;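 active = mean percent activation of the reporter above a cutoff set as the average over tested compounds plus their standard deviation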
Target sequence (P55055 whole entry, looked up, the tested form may be a part): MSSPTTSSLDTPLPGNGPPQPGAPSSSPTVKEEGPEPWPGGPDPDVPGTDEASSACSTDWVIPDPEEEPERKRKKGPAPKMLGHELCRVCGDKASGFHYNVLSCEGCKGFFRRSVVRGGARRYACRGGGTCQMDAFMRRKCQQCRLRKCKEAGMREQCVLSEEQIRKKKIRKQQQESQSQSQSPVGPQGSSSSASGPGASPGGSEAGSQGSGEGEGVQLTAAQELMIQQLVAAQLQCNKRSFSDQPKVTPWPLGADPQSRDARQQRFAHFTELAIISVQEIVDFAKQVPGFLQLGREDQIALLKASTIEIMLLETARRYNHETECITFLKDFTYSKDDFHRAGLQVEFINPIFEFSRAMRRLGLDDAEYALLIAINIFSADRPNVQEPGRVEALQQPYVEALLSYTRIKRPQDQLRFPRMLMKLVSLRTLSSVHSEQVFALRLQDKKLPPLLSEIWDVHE
hcDAF12 ag – confirmation of H. contortus DAF-12 agonists. shares compounds with hcDAF-12 act. HEK293 hcDAF-12 lit1-tk-luc reporter, luminescence; % of Δ7-dafachronic acid response. activation, % at 6.8 µM. hit rate 61% among 3,400. AID 743032;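 active = mean activation across triplicate tests above the threshold derived from the earlier primary screen, cut at about 5.5% in these data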
Of the large screens only hits and unclear results are named; the others gave an inactive call (follow-up assays come after a bar, where shown).

CCCCN(C)S(=O)(=O)c1ccc2[nH]c(=O)oc2c1	none (no result: DAX1 inh-2)
Cn1ncc(Cl)c1C(=O)Nc1nc2ccc(Cl)cc2s1	hgDAF-12 ag 12, ssDAF12 agonist 1.1, hcDAF-12 act 8.5 | LXR ag inactive | hcDAF12 ag 10
O=C(CSCC(=O)Nc1nc(-c2ccc3c(c2)OCO3)cs1)Nc1nccs1	hcDAF-12 act 8.4 | LXR ag inactive | hcDAF12 ag inactive
O=C(OCC#CCSc1nnc(-c2cccc3ccccc23)o1)c1ccc(Br)cc1	none
COc1ccc(NC(=O)C(c2ccccn2)N(C(C)=O)c2ccc(C)cc2)cc1 (stereo not given)	ssDAF12 agonist 1.6, hcDAF-12 act 10 | LXR ag inactive | hcDAF12 ag inactive
Cc1ccnc2ccc(-c3nc4ccccc4o3)cc12	hgDAF-12 ag 13, ssDAF12 agonist 1.0, hcDAF-12 act 7.8 | LXR ag inactive | hcDAF12 ag 12
O=C(NC1CCCCN(Cc2ccc(Cl)cc2)C1=O)c1cccc(F)c1 (stereo not given)	none (no result: DAX1 inh-2)
O=C(NC(=S)Nc1ccccc1N1CCCC1)c1ccc(F)cc1	hcDAF-12 act 9.1 | LXR ag inactive | hcDAF12 ag inactive
Cc1nc2ccc(S(=O)(=O)NCC(=O)NCc3ccccc3Cl)cc2s1	none (no result: DAX1 inh-2)
CC(C)(C)c1ccc(-c2nnc(SCC(=O)Nc3cccc4ccccc34)n2Cc2ccco2)cc1	none (no result: DAX1 inh-2)
C#CCNC(=O)C[C@@H]1C[C@@](CCC(=O)OCC)(C(=O)OCC)C2=CCCCN2C1=O	none (no result: DAX1 inh-2)
Cn1c(=O)c2c(nc(CN3CCOCC3)n2CCN2CCOCC2)n(C)c1=O	none (no result: hgDAF-12 ag, ssDAF12 agonist, DAX1 inh-1, hcDAF-12 act)
COC(=O)c1cc(S(=O)(=O)N2CCN(c3cccc(C(F)(F)F)c3)CC2)cn1C	none (no result: DAX1 inh-2)
CC(=O)N1CCC(C(=O)Nc2ccc3c(c2)CCC3)CC1	none
CCCCC12CN3CCN(CC(C3)/C1=N\NC(=O)c1ccccc1N)C2	hgDAF-12 ag 11, hcDAF-12 act 9.4 | LXR ag inactive | hcDAF12 ag inactive
CC/C(=N\NC(=O)C1CCCC1)c1cccc(Br)c1	ssDAF12 agonist 1.8, hcDAF-12 act 6.8 | LXR ag inactive | hcDAF12 ag inactive
COc1cccc(/C=N/NC(=O)c2ccoc2C)c1	hgDAF-12 ag 11.2, hcDAF-12 act 7.2 | LXR ag inactive | hcDAF12 ag inactive
CCN(CC)CCn1c(NC(=O)c2ccc(C(F)(F)F)cc2)nc2ccccc21	none
Fc1ccc2nc(Nc3nc4cc5c(cc4s3)OCO5)sc2c1	none
Cc1ccc(C(=O)N/C(=C\c2ccc(-c3ccccc3[N+](=O)[O-])o2)C(=O)NCCCN2CCOCC2)cc1	hcDAF-12 act 7.3 | LXR ag inactive | hcDAF12 ag inactive
N=c1oc2ccccc2cc1-c1nc(-c2ccccc2)cs1	ssDAF12 agonist 1.1, hcDAF-12 act 10.6 | LXR ag inactive | hcDAF12 ag inactive
CCc1nc2oc3ccccc3c(=O)c2c(=O)n1-c1ccc(C)cc1	hgDAF-12 ag 11, ssDAF12 agonist 4.0, hcDAF-12 act 12 (no result: DAX1 inh-2) | LXR ag inactive | hcDAF12 ag 14
COc1cc2c(cc1NC(=O)c1ccccc1F)CCCC2	hcDAF-12 act 8.2 | LXR ag inactive | hcDAF12 ag 6.7
CCN(CC)C(=O)CC[C@@H]1CC[C@]2(CCCN(Cc3cccc4ccccc34)C2)O1	none (no result: DAX1 inh-2)
O=C(CCN1CCN(c2ccccc2)CC1)Nc1cccc(Br)c1	hcDAF-12 act 6.8 | LXR ag inactive | hcDAF12 ag inactive
O=C(Nc1cccc2cccnc12)c1ccc2c(c1)OCCO2	hcDAF-12 act 8.7 | LXR ag inactive | hcDAF12 ag 5.7
CCN(CC)CCn1c(NC(=O)c2ccc(C)cc2)nc2ccccc21	ssDAF12 agonist 1.0, hcDAF-12 act 11 | LXR ag inactive | hcDAF12 ag inactive
O=C(Nc1nnc(SCc2ccc(Cl)cc2)s1)c1ccco1	hcDAF-12 act 6.9 | LXR ag inactive | hcDAF12 ag inactive
CC1(C)S[C@@H]2[C@H](NC(=O)[C@H](C(=O)O)c3cccs3)C(=O)N2[C@H]1C(=O)O	none (no result: hgDAF-12 ag, ssDAF12 agonist, DAX1 inh-1, DAX1 inh-2, hcDAF-12 act)
c1ccc(-n2nnc3c(N4CCOCC4)ncnc32)cc1	hcDAF-12 act 7.2 | LXR ag inactive | hcDAF12 ag 6.3
Cc1ccc(NC(=O)C2COc3ccccc3O2)cc1 (stereo not given)	hgDAF-12 ag 12, hcDAF-12 act 6.6 | LXR ag inactive | hcDAF12 ag 7.7
COc1ccc(NC(=O)c2cccnc2Nc2ccc(OC)cc2)cc1	none
Cc1cccc(NC(=O)Nc2ccc(Br)cc2)n1	ssDAF12 agonist 1.3, hcDAF-12 act 7.6 | LXR ag inactive | hcDAF12 ag 6.2
Cc1ccccc1N=C1NN=C(c2ccccc2F)CS1	hgDAF-12 ag 13, hcDAF-12 act 9.4 | LXR ag inactive | hcDAF12 ag 11
CCN1CCCCC(NC(=O)COCc2ccccc2)C1=O (stereo not given)	none (no result: DAX1 inh-2)
O=C(N[C@@H](Cc1cccnc1)C(=O)N1CCC[C@H]1C(=O)NCCc1ccccc1Cl)c1cccs1	none (no result: DAX1 inh-2)
CCc1cc(C(=O)Nc2ccc(C)cc2Br)cs1	hgDAF-12 ag 12, ssDAF12 agonist 1.6, DAX1 inh-1 3.7, hcDAF-12 act 9.1 | LXR ag inactive | hcDAF12 ag 12
CCn1ncc(Br)c1C(=O)Nc1ccc(C(C)C)cc1	hcDAF-12 act 7.8 | LXR ag inactive | hcDAF12 ag inactive
CC(=O)/C(N=Nc1cc(C)ccc1O)=C(\C)O	hcDAF-12 act 9.2 | LXR ag inactive | hcDAF12 ag 6.3
Cn1c(O)c(N=NC(=O)Cn2ccc(C(F)(F)F)n2)c2ccccc21	hcDAF-12 act 9.1 | LXR ag inactive | hcDAF12 ag inactive
COc1ccc(C(=O)Nc2nnc(-c3cccs3)s2)cc1	ssDAF12 agonist 1.3, hcDAF-12 act 6.8 | LXR ag inactive | hcDAF12 ag 17.0
O=S1(=O)c2ccc(Br)cc2OC[C@@H](Cc2ccccc2)N1Cc1cn(CCC2OCCCO2)nn1	none (no result: DAX1 inh-2)
CC(=O)OCC(=O)[C@@]1(O)[C@H](C)CC2C3CCC4=CC(=O)C=C[C@]4(C)[C@@]3(F)[C@@H](O)C[C@@]21C (stereo not given in full)	none (no result: hgDAF-12 ag, ssDAF12 agonist, DAX1 inh-1, DAX1 inh-2, hcDAF-12 act)
COC(=O)C1=C(C)N(Cc2cccc(C(F)(F)F)c2)C(=NCc2cc(OC)c(OC)c(OC)c2)NC1c1ccccc1C(F)(F)F (stereo not given)	none (no result: DAX1 inh-2)
COC(=O)[C@]12C[C@H](CC(=O)NCc3cccc(C(F)(F)F)c3)C(=O)N(Cc3ccco3)C1=C[C@H](C1CCCC1)O[C@@H]2C	none (no result: DAX1 inh-2)
CCOC(=O)C1=C(C)NC2=C(C(=O)CCC2)C1c1coc2ccccc2c1=O (stereo not given)	hcDAF-12 act 6.8 | LXR ag inactive | hcDAF12 ag inactive
Cc1ccccc1C(=O)NC(=S)Nc1ccccc1N1CCCC1	none
COc1ccc(/C=N/NC(=O)C[n+]2ccccc2)c(OC)c1OC	none
